Compound activity deposited in PubChem BioAssay by National Center for Advancing Translational Sciences (NCATS).
Only some compounds are listed: those with a hit (about 1.2% of all), similar ones and a draw of the others.
BRCT PPI green = blocks human BRCA1 BRCT binding to phosphopeptide, green readout; 0.05% of 75,000 active; AID 875; BRCA1 BRCT-phosphopeptide binding, green fluorescence polarization; Potency, µM (highest dose often 76.9 µM), inactives show top-dose activity change, negative = inhibition, hits mostly inhibitors;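 further: potency means the concentration at half of the fitted maximal effect; plate controls were peptide without protein for full effect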
Target sequence (P38398 whole entry, looked up): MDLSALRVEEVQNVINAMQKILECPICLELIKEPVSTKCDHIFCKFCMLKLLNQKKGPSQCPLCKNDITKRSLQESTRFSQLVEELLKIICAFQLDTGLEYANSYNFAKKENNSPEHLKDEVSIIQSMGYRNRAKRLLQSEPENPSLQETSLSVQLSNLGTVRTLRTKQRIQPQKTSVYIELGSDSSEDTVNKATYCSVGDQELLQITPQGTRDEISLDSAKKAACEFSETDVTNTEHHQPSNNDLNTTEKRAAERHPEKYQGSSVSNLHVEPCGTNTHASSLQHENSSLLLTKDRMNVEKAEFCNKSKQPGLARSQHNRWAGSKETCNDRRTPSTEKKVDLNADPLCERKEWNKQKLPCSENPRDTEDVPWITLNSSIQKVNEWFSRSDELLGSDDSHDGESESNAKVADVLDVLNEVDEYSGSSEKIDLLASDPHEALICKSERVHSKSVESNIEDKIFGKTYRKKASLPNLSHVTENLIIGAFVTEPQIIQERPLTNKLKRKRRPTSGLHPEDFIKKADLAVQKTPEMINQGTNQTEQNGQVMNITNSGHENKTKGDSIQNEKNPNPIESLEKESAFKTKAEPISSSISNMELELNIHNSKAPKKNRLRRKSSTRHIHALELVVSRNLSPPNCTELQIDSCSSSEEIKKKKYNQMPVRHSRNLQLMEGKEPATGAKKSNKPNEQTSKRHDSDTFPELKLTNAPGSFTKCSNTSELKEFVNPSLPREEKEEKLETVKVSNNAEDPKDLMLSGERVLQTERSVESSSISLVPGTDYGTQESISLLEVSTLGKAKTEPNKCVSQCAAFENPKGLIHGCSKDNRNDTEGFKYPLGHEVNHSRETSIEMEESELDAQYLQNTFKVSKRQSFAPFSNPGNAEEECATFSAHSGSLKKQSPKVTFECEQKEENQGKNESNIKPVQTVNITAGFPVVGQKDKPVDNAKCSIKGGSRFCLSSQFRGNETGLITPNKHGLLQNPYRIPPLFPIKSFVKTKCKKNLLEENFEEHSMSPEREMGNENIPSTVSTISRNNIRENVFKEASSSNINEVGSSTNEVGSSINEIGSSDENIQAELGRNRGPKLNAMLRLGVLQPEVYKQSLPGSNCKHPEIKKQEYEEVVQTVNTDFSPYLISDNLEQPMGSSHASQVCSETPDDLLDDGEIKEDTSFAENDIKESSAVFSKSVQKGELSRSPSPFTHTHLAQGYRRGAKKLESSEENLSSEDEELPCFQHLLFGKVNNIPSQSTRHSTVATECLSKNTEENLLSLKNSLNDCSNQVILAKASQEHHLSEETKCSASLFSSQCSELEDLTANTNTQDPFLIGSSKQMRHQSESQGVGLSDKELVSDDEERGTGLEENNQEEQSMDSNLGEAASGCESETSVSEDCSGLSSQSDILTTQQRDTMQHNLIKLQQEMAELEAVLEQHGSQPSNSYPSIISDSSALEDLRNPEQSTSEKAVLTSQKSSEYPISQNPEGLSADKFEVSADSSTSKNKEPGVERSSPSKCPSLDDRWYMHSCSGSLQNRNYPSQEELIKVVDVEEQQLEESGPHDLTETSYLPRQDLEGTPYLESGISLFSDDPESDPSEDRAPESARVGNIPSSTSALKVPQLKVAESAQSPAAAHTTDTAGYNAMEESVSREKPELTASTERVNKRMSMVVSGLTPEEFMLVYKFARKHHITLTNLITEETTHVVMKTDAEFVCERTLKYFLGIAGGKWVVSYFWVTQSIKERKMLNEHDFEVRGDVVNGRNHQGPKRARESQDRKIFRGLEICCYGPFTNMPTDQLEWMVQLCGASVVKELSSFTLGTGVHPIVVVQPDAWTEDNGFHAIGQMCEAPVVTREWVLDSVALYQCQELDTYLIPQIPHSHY
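Compounds were incubated for 12 min at room temperature with a complex of 100 nM fluorescein-tagged pBACH1 decapeptide and 250 nM His-tagged BRCT protein. Buffer was phosphate pH 7.3 with EDTA, DTT and Tween 20. Disruption of binding lowers the polarization signal.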
TsaE inh = inhibitors of E. coli YjeE (TsaE) | P0AF67 | purified YjeE enzyme, qHTS inhibition assay | Potency, µM | 0.05% of 71,000 active | AID 605
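Fluorescence polarization of a BODIPY Texas Red–ADP probe (2 uM) bound to purified YjeE (10 uM) was read after 15 min room-temperature incubation with compounds. Loss of polarization marks inhibitors; ADP serves as titrated control.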
ERK AVP inh = inhibitors of vasopressin-stimulated ERK signaling pathway; Potency, µM (doses to about 57.5 µM), for the others: top-dose activity, negative = inhibition, hits mostly inhibitors; HEK293-V1b, vasopressin-stimulated pERK AlphaScreen; AID 995; 0.99% of 72,000 active; further: potency means the concentration at half of the fitted maximal effect; on the % scale 0 is the no-effect control and ±100 the full control effect; nearly all actives have a fitted effect of over 55% in size
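qHTS, compounds titrated on V1b-expressing HEK293 cells. Preincubation 30 min at 37C, vasopressin 25 nM for 5 min, lysis 10 min, bead incubation 5 hr at room temperature.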
Pol III holo inh = blocks replication by bacterial DNA polymerase III holoenzyme; Potency, µM (top dose mostly 57.1 µM), for the others: at the highest dose activity change, negative = inhibition; AID 603; 0.25% of 71,000 active; reconstituted DNA polymerase III holoenzyme replication, biochemical; further: potency means the concentration at half of the fitted maximal effect; on the % scale 0 is the no-effect control and ±100 the full control effect
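Reconstituted *E. coli* holoenzyme (0.35 nM Pol III, 1 nM beta, 154 nM SSB, 2 nM primase) was preincubated with compound for 15 min at RT. Synthesis on 1.4 nM ssM13Gori ran 35 min, then was stopped with PicoGreen/EDTA and read as dsDNA fluorescence.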
BRCT PPI red = disrupts BRCA1 BRCT binding to phosphoprotein, red fluorophore readout. P38398. BRCT-phosphopeptide binding, red fluorescence polarization. Potency, µM (series often up to 76.9 µM), for the others: at the top dose activity change, negative = inhibition, actives largely listed as inhibitors. 0.03% of 75,000 active; further: on the % scale 0 is the no-effect control and ±100 the full control effect
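Rhodamine-labelled pBACH1 10-mer (100 nM) bound to BRCT domain (100 nM) at pH 7.3; compounds incubated 12 min room temperature, polarization read. Free peptide defines full inhibition; unlabelled decapeptide titrated as control.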
* hit, by the source's call; i = inactive; ? = inconclusive; / = no result shown; ! = not active in a repeat; [ ] = another dose, or the depositor's remark. The call rests on the fitted dose curve; in most records, active means well fitted curve in the direction sought with a large enough effect; inconclusive means small, poorly fitted or top-dose-only effect, or another doubt; inactive means no such curve, though single readings can be large; an effect the other way counts as inactive or inconclusive.

SMILES | BRCT PPI green | TsaE inh | ERK AVP inh | Pol III holo inh | BRCT PPI red
Cc1c2oc3c(C)ccc(C(=O)N[C@@H]4C(=O)N[C@@H](C(C)C)C(=O)N5CCC[C@@H]5C(=O)N(C)CC(=O)N(C)[C@@H](C(C)C)C(=O)O[C@H]4C)c3nc-2c(C(=O)N[C@@H]2C(=O)N[C@@H](C(C)C)C(=O)N3CCC[C@@H]3C(=O)N(C)CC(=O)N(C)[C@@H](C(C)C)C(=O)O[C@H]2C)c(N)c1=O | -0.1% | i | 0.0% | 0.126µM* | -1.0%
CN(C)c1ccc(NC(=S)c2ccccn2)cc1 | -0.2% | i | 15.8µM* | -1.0% | -1.6%
N#C/C(=C(/N)Sc1ccc(N)cc1)c1ccccc1C(F)(F)F | 2.5% | / | 0.316µM* | / | 1.3%
CSc1nc(N)c2ncn([C@@H]3O[C@@H](COP(=O)(O)OP(=O)(O)O)[C@@H](O)[C@H]3O)c2n1 | -1.3% | ? | -7.2% | -1.8% | 0.1%
Cn1cc(C(=O)c2ccc(F)cc2)cc1-c1nc2ccccc2n1C | 0.2% | i | 25.1µM* | -4.9% | 1.5%
c1csc(CSc2nc3ccccc3s2)c1 | -0.4% | i | 0.5% | 1.5% | 0.7%
COC(=O)C1C(=O)c2c([nH]c(C(=O)OC3CCCC3C)c2C)CC1C (configuration not stated) | 2.2% | i | 31.6µM* | -4.6% | -1.3%
COc1cccc(-c2cc(NCc3ccccc3)ncn2)c1 | -1.2% | i | 5.01µM* | 1.2% | -1.3%
O=c1nc2s/c(=C\c3ccco3)c(=O)n2nc1Cc1ccc(F)cc1 | -3.5% | i | -11.6% | 15.8µM* | -5.2%
O=C(c1cc2ccccc2o1)N1CCN(c2ccccc2Cl)CC1 | -1.8% | i | 21.1% | 7.7% | -0.4%
c1coc(C2Nc3cccc4cccc(c34)N2)c1 | ? | i | ? | 3.98µM* | ?
CC(C)(C)OC(=O)NCCc1nnc(SCC(=O)Nc2cccc(Cl)c2)o1 | -0.5% | i | ? | -5.2% | 1.2%
CCOC(=O)c1sc(N)c(C(=O)Nc2ccc(C)cc2C)c1C | -0.7% | / | / | / | 0.3%
CCOC(=O)N1CCN(C(=O)c2ccc(CS(=O)(=O)c3ccccc3OC)o2)CC1 | -2.1% | i | -0.4% | 5.8% | -0.4%
Cc1ccc(/C=c2\sc3nc(-c4ccco4)nn3c2=O)o1 | -0.2% | i | 11.9% | 3.98µM* | -8.0%
COc1ccc(C(=O)c2no[n+]([O-])c2C(=O)c2ccc(OC)cc2)cc1 | 6.9% | i | ? | 1.7% | 1.5%
O=C(Cl)c1cccc([N+](=O)[O-])c1 | 1.4% | i | -26.5% | 4.2% | 1.5%
C/C(Cl)=C\Cn1c(N2CCCC2)nc2c1c(=O)[nH]c(=O)n2C | -5.8% | i | 25.1µM* | -2.8% | 1.2%
Cc1cccc(CNc2ccnc(-c3cccc(NS(C)(=O)=O)c3)n2)c1 | 2.8% | i | 12.6µM* | -7.2% | -2.7%
Nc1cccc(-c2nc3ccccc3[nH]2)c1 | -0.7% | i | -3.1% | -1.7% | 1.9%
O=c1cc(-c2ccc(O)cc2)oc2cccc(O)c12 | -4.7% | / | 3.98µM* | / | -0.3%
COC(=O)c1cc(OC)c(OC)cc1NC(=O)C1CCC(=O)N1S(=O)(=O)c1ccc(C)cc1 (configuration not stated) | 0.7% | i | 25.1µM* | -3.3% | -1.0%
CCOC(=O)c1c(C)c(C(=O)NC2CCCCCC2)c(C)n1C | 0.8% | i | -8.7% | -8.5% | 0.5%
CCC/C=C(\CCC)C(NS(=O)(=O)c1ccc(-c2ccccc2)cc1)c1ccc(C(=O)OC)cc1 (configuration not stated) | -0.9% | i | 21.0% | -11.5% | 0.0%
CCOC(=O)C1CCN(C(=O)Nc2ccc3nc(-c4ccco4)c(-c4ccco4)nc3c2)CC1 | -29.1% | i | 25.1µM* | 12.6µM* | ?
SMILES | BRCT PPI green | TsaE inh | ERK AVP inh | Pol III holo inh | BRCT PPI red
Cc1ccc(/C=c2\sc3nc(-c4ccccc4Br)nn3c2=O)o1 | 0.4% | i | -7.3% | -8.2% | 1.0%
CN(C)[C@H]1C(=O)C(C(=O)NCN2CCCC2)=C(O)[C@]2(O)C(=O)C3=C(O)c4c(O)cccc4[C@](C)(O)[C@H]3C[C@H]12 | -14.9%[15.4 µM] | i | -5.1%[11.5 µM] | 3.16µM* | -20.6%[15.4 µM]
COc1ccc2[nH]c(=O)c(CN(CC3CCCO3)C(=O)Nc3ccc(F)cc3)cc2c1 (configuration not stated) | -1.9% | i | 12.6µM* | 5.9% | -1.7%
OCc1nc2ccccc2n1CC(O)Cn1ccc2ccccc21 (configuration not stated) | -0.7% | i | 15.8µM* | -0.5% | -0.3%
CCn1c(CSc2nc3ccccc3s2)nc2ccccc21 | 3.1% | i | 39.8µM* | 1.8%[11.4 µM] | -0.8%
Cc1noc(C)c1-c1nc(NCc2cccs2)c2ccccc2n1 | -2.7% | i | ? | 0.4% | 0.3%
c1ccc(Nc2ccccc2)cc1 | -0.7% | i | -6.5% | 3.4% | -0.7%
C[C@@H](C(=O)Nc1ccc2ccccc2c1)[C@@H]1C[C@@]1(C)[C@@H](NC(=O)Oc1ccc(F)cc1)c1ccccc1 | -0.4% | i | 1.8% | 4.1% | 1.4%
CN1CCc2c(sc3c2C(=O)NC(/C=C/c2ccco2)N3)C1 (configuration not stated) | 17.4% | i | 15.8µM* | -10.3% | -4.4%
CC(=O)Nc1ccc(Nc2nc(C)nc3c2oc2ccccc23)cc1 | 0.1% | i | -17.8% | -8.6% | 0.3%
O=C(OCC(=O)N1CCN(C(=O)c2ccco2)CC1)c1cc(-c2ccccc2)nc2ccccc12 | 0.0% | i | 20µM* | -3.2% | -2.1%
CCOC(=O)Cc1csc(NC(=O)CSc2ncnc3c2cnn3-c2ccc(OC)cc2)n1 | 11.8% | i | 5.01µM* | 1.8% | -1.2%
CCOC(=O)c1c(C)c2c(n1C)CCC/C2=N\O | -3.3% | i | 3.16µM* | -2.4% | -1.9%
COC(=O)[C@@]1(Cc2ccc(OC)cc2)[C@H]2c3cc(C(=O)N(C)C)n(Cc4ccc(Cl)c(C(F)(F)F)c4)c3C[C@H]2CN1C(=O)c1ccccc1 | 1.7% | i | -2.7% | -7.8% | 0.8%
Cc1ccc(N=Nc2c(O)c(S(=O)(=O)O)cc3cc(S(=O)(=O)O)ccc23)c(C)c1 | -1.6%[15.4 µM] | i | -6.0%[11.5 µM] | -14.7%[11.4 µM] | -0.2%[15.4 µM]
O=C(CN1CCN(c2nc(-c3ccc(Cl)cc3)cs2)CC1)NCc1ccco1 | 6.3% | i | 31.6µM* | 1.9% | -3.3%
CC(C)CC(=O)Nc1cccc(-c2cn3ccsc3n2)c1 | 2.0% | i | 15.8µM* | -6.2% | 1.4%
O=C(Nc1nn[nH]n1)c1nc(-c2ccccc2)cc(=O)[nH]1 | -2.4%[15.4 µM] | i | 0.4%[11.5 µM] | -7.3%[11.4 µM] | -0.8%[15.4 µM]
Nc1ccc(-c2nc3ccc(-c4nc5ccc(N)cc5[nH]4)cc3[nH]2)cc1 | -5.2% | / | 12.6µM* | / | -4.4%
O=C(COc1ccc(Cl)cc1)Nc1nc(-c2cccs2)cs1 | 2.6% | i | 25.1µM* | -2.8% | 0.3%
CC(=O)Nc1ccccc1-c1ccc(C)o1 | -3.9% | i | -5.0% | -1.7% | -0.2%
Cn1c(=O)[nH]c(=O)c2c1nc(N(CCO)Cc1ccccc1)n2CCCc1ccccc1 | -1.9% | i | -17.4% | 3.9% | -0.3%
O=C(Nc1cccc(C(=O)Nc2ccc(S(=O)(=O)O)c3cc(S(=O)(=O)O)cc(S(=O)(=O)O)c23)c1)Nc1cccc(C(=O)Nc2ccc(S(=O)(=O)O)c3cc(S(=O)(=O)O)cc(S(=O)(=O)O)c23)c1 | 2.6% | i | -11.5% | 12.6µM* | 8.5%
